# According to the supplement of paper PMC7156485:
# ± gives the standard deviation of the averaged measurements.
# Tested on: HCC1569
# Assay: cell number relative to DMSO (% of DMSO); higher = more cells (less growth inhibition / toxicity)
# Conditions: concentration: 10 µM; 24 h
# Procedure, shortened: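 Cell number or H1.0 nuclear intensity appears as percent of the plate control, based on the median of replicates. Measurements came from HCC1569 and TDF cells exposed in triplicate to compounds at 10 µM for 24 h at 37 °C, then imaged in six fields per well at ×10. Positional effects were smoothed out of HCC1569 values.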
# 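Also: TDF denotes transformed human dermal fibroblasts of mesenchymal origin.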
row,SMILES,cell number
1,O=c1nc[nH]c2c1ncn2C1CCC(CO)O1 (configuration not stated) [Didanosine],101
2,NCCCC(=O)O,109
3,CNc1ncnc2c1ncn2C1OC(CO)C(O)C1O (configuration not stated) [N6-Methyladenosine],95.6
4,"Brc1c(Br)c(Br)c2n[nH]nc2c1Br [TBB - 4,5,6,7-Tetrabromobenzotriazole]",104
5,Cn1c(=O)c2c(ncn2Cc2ccc(C(C)(C)C)cc2)n(C)c1=O,81.6
6,"O=C1Nc2cc(Br)ccc2C1=C1N=c2ccccc2=C1NO [(2'Z,3'E)-6-Bromoindirubin-3'-oxime]",54.7
7,COc1ccc(C2CC(=O)c3c(O)cc(OC4OC(CO)C(O)C(O)C4OC4OC(C)C(O)C(O)C4O)cc3O2)cc1O (configuration not stated) [Neohesperidin],99.8
8,CCCCCCCCCCCC=CCCCCCC(=O)O [7(E)-Nonadecenoic acid],98.7
9,CCCCNC(=O)NS(=O)(=O)c1ccc(C)cc1 [Tolbutamide],102 ± 3.9
10,CCCCCC=CCC1OC1C(O)C=CCC=CCCCC(=O)O (configuration not stated) [Hepoxilin B3],102
11,CCN(CC)CCNC(=O)c1c(C)[nH]c(C=C2C(=O)Nc3ccc(F)cc32)c1C [Sunitinib],92.1
12,O=C(c1ccccc1)c1ccc(N2CCOCC2)cc1O [DNA-PK Inhibitor V],94.7
13,CCN1CCN(C(=O)NC(C(=O)NC2C(=O)N3C(C(=O)O)=C(CSc4nnnn4C)CSC23)c2ccc(O)cc2)C(=O)C1=O (configuration not stated) [Cefoperazone acid],100
14,CCCCCC=CCC=CCC=CC=CC1CCCC(=O)O1 (racemic),106
15,Cn1c(-c2ccc3c(c2)OCO3)cc(=O)c2ccccc21 [Graveoline],103
16,CCc1nn(CCCN2CCN(c3cccc(Cl)c3)CC2)c(=O)n1CCOc1ccccc1,92.2
17,O[C@@H]1[C@@H](O)[C@H](OC/C=C/c2ccccc2)O[C@H](CO[C@@H]2OC[C@H](O)[C@H](O)[C@H]2O)[C@H]1O,97
18,Cc1ccc(S(=O)(=O)NC(=O)NN2CCCCCC2)cc1 [Tolazamide],101.3 ± 0.45
19,Cc1c(C)c2c(c(C)c1OC(=O)CCC(=O)O)CCC(C)(CCCC(C)CCCC(C)CCCC(C)C)O2 (configuration not stated) [Tocopherol succinate],98.1

row,SMILES,cell number
1,CCCCCCC=CCCCCCCCCC(=O)O [10(E)-Heptadecenoic acid],97.6
2,COc1ccc(-c2nn3c(-c4ccccn4)nnc3s2)cc1OC,98
3,CCCCCCCCCC(=O)O [Decanoic acid],105
4,Cc1cnc(Nc2ccc(N3CCN(C)CC3)cc2)nc1Nc1cccc(S(=O)(=O)NC(C)(C)C)c1,31.4
5,CCCC(CCC)C(=O)O [Valproic acid],100
6,"CN(C)CCC(c1ccc(Br)cc1)c1ccccn1.O=C(O)C=CC(=O)O (single isomer, unassigned; (+)) [(+)-Brompheniramine maleate]",96.5
7,C=CC1CN2CCC1CC2C(O)c1ccnc2ccc(OC)cc12.Cl.O (configuration not stated),99.6
8,N[C@@H](Cc1ccc(O)c(I)c1)C(=O)O [3-Iodo-L-tyrosine],108
9,CC(N)=NCCC[C@H](N)C(=O)O.Cl [L-N5-(1-Iminoethyl)ornithine hydrochloride],101
10,Cc1cn2cc(C(=O)N(C)CCO)cc(N[C@@H]3CCOc4cccc(C)c43)c2n1,97.8
11,CC=CC(=O)N(CC)c1ccccc1C [Crotamiton],103
12,Clc1ccc(C(Cn2ccnc2)OCc2csc3c(Cl)cccc23)c(Cl)c1.O=[N+]([O-])O (configuration not stated),88.9
13,C#CCCCCCCCCCCCCCCCC(=O)O [17-Octadecynoic acid],102
14,CC1COc2c(C3(N)CC3)c(F)cc3c(=O)c(C(=O)O)cn1c23 (configuration not stated) [Pazufloxacin],104
15,CCCCCCCCc1ccc(CCC(N)(CO)CO)cc1.Cl,13.6
16,COc1ccc2cc1Oc1ccc(cc1)CC1c3cc(c(OC)cc3CCN1C)Oc1c(OC)c(OC)c(OC)c3c1C(C2)N(C)CC3 (configuration not stated) [Hernandezine],93.5
17,"O=Nc1ccc2oc(=O)ccc2c1 [6-Nitroso-1,2-benzopyrone]",100
18,O=C(NC(Cc1ccccc1)C(=O)CCl)OCc1ccccc1 [Z-L-Phe chloromethyl ketone],54.9
